# Measurements: PubChem BioAssay
# Values without a mark were called inactive.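 Rule for the calls: active = RAM network inhibition above 8.4% in each of two replicates, 3 SD over the compound average; inconclusive = above 8.4% inhibition in only one replicate; inactive = 8.4% inhibition or less in each replicate.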
# Assay: RAM signaling pathway blockade in yeast – S. cerevisiae, Pdr1DBD-CYC8 efflux-inhibited sensitized strain, primary screen (AID 1298);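 note: 0% = DMSO untreated cells without growth and 100% = 10 µM 1-NA-PP1 full growth; higher means more yeast growth rescued from 5-FOA killing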
# Conditions: S. cerevisiae cbk1-as DSE1-URA3 strain, 5-FOA growth OD615, 2 d; at 50 µM; hits give high values
row,SMILES,RAM network inhibition [%]
1,CS(=O)(=O)N(Cc1ccc(C(=O)NCc2ccco2)cc1)c1ccccc1,4.76
2,COc1ccc(N(CC(=O)N2CCN(C)CC2)S(C)(=O)=O)cc1OC,6.2
3,Cc1ncc(CO)c2cc(S(=O)(=O)c3ccc(F)cc3)c(=O)oc12,1.42
4,CCN(CC)c1ccc(/C=N/n2c(C)cc(C)cc2=O)cc1,1.36
5,COc1ccc(C)cc1NC(=O)c1cc2c(CO)cnc(C)c2oc1=N,0.63
6,Cc1cc(C)nc(SCC(=O)Nc2ccc(S(=O)(=O)Nc3onc(C)c3C)cc2)n1,-1.62
7,CCCCOC(=O)c1ccc(NS(=O)(=O)c2cc(-c3nnnn3CC)ccc2OC)cc1,4.7
8,Cc1oc(-c2ccc(Cl)cc2)nc1CN1CCCC(C(=O)N2CCN(C(=O)c3ccco3)CC2)C1 (stereo not given),7.1
9,COc1ccc(NC(=O)N(Cc2ccc(C)cc2)Cc2ccccn2)c(OC)c1,4.18
10,O=C(O)c1ccc(NS(=O)(=O)c2cccc3cccnc23)cc1,1.04
11,Cc1c(C(=O)NCc2ccc3c(c2)OCO3)sc2nc(-c3ccc(F)cc3)cn12,6.3
12,Nc1c(S(=O)(=O)c2ccccc2)c2nc3ccccc3nc2n1Cc1ccco1,7.51
13,CCN(CCNC(=O)CCCn1nc(C)n2c(cc3sccc32)c1=O)c1ccccc1,6.63
14,Cc1ccc(N2CC(C(=O)Nc3cccc(F)c3)CC2=O)cc1 (stereo not given),8.04
15,CCOc1ccc(NC(=O)CN2C(=O)COc3ccc(Cl)cc32)cc1,6.61
16,CN1CCN(c2ccccc2NC(=O)C(Cc2ccccc2)n2cccc2)CC1 (stereo not given),4.23
17,CN1CCCc2cc3c(C(F)(F)F)cc(=O)oc3nc21,1.82
18,O=C(Nc1nc(-c2ccccn2)cs1)C1COc2ccccc2O1 (stereo not given),-2.19
19,Cc1cc(-c2nnc(-c3cc4ccccc4oc3=O)o2)c(C)n1-c1ccccc1,3.21
20,COc1cccc(-c2nc(CS(=O)CC(=O)NCc3ccc4c(c3)OCO4)c(C)o2)c1 (stereo not given),4.76

row,SMILES,RAM network inhibition [%]
1,CCCCC(=O)OCCNC(=O)c1cc2ccccc2oc1=O,2.46
2,CC(=O)Nc1ccc(S(=O)(=O)NCCc2cc3c(C)ccc(C)c3[nH]c2=O)cc1,1.05
3,Fc1cc2nc(-c3ccncc3)[nH]c2cc1F,2.24
4,CCC(=O)NCCn1c(C)cc2ccccc21,-0.46
5,O=C(O)c1cccc(NS(=O)(=O)c2cccc3cccnc23)c1,4.37
6,NC(=O)COc1ccc(=O)n(-c2ccccc2)n1,1.14
7,COc1cc2c(C(=O)NCc3ccccn3)cn(C)c(=O)c2cc1OC,1.07
8,CCOc1ccc(N(CC(=O)NCc2ccccc2)S(C)(=O)=O)cc1,-0.46
9,COc1ccc(S(=O)(=O)Cc2ccc(C(=O)N3CCN(C4CCCCC4)CC3)o2)cc1,-1.9
10,CCn1c(CNC(=O)C23CC4CC(CC(C4)C2)C3)nnc1SCC(=O)Nc1nnc(C)s1,2.71
11,COc1ccc(N(CC(=O)NCc2ccco2)S(=O)(=O)c2c(C)nn(C)c2C)cc1,0.73
12,Cc1cccnc1NC(=O)c1c(O)c2ccccc2n(C)c1=O,-1.38
13,COc1ccc(C2OC(=O)CC2C(=O)N2CCN(c3cc(Cl)ccc3C)CC2)cc1OC (stereo not given),2.7
14,CCc1cc2c(=O)c(-c3nc4ccccc4n3C)c(C(C)C)oc2c(CN2CCN(C)CC2)c1O,1.64
15,CCCSc1nnc2c(n1)OC(c1cccn1C)N(C(C)=O)c1ccccc1-2 (stereo not given),3.57
16,CC(NC(=O)CSc1ncnc2nc[nH]c12)c1ccccc1 (stereo not given),0.48
17,Cc1ccc(-n2nnc3c(=O)n(CC(=O)NCc4ccco4)cnc32)cc1,7.68
18,O=C(c1oc(=O)c2ccccc2c1-c1ccccc1)N1CCC(O)CC1,1.92
19,CC(CCCC(C)(C)O)NCCO (stereo not given),-0.17
20,O=C(c1ccco1)N1CCN(c2nc3ccsc3c(=O)s2)CC1,5.38
